From PubChem
Sampled rows, rich in hits. Any-hit rate of the full collection: about 3.6%.
BJeLR lethal = MLPCN primary cell-based screen for lethality selective to Ras in HRASV12 cells; BJeLR (HRASV12) viability, CellTiter-Glo ATP luminescence, 48 h; inhibition, % (no concentration beside the values); 300,000 compounds, 0.17% hits; AID 1554, 2009; in the data active = inhibition above about 50%; inconclusive = no clear call, values can overlap the other calls
Anthrax LF prot = Bacillus anthracis LF protease inhibitors, primary screen, biochemical, multiplex microsphere, MLPCN library. multiplex microsphere protease cleavage assay. 360,000 compounds, 0.12% hits. AID 588501, 2011. inhibition, % at 10 µM. Lethal factor (Bacillus anthracis), P15917; also: plate controls were buffer without enzyme for full effect and enzyme alone for no effect
Target sequence (P15917 whole entry, looked up): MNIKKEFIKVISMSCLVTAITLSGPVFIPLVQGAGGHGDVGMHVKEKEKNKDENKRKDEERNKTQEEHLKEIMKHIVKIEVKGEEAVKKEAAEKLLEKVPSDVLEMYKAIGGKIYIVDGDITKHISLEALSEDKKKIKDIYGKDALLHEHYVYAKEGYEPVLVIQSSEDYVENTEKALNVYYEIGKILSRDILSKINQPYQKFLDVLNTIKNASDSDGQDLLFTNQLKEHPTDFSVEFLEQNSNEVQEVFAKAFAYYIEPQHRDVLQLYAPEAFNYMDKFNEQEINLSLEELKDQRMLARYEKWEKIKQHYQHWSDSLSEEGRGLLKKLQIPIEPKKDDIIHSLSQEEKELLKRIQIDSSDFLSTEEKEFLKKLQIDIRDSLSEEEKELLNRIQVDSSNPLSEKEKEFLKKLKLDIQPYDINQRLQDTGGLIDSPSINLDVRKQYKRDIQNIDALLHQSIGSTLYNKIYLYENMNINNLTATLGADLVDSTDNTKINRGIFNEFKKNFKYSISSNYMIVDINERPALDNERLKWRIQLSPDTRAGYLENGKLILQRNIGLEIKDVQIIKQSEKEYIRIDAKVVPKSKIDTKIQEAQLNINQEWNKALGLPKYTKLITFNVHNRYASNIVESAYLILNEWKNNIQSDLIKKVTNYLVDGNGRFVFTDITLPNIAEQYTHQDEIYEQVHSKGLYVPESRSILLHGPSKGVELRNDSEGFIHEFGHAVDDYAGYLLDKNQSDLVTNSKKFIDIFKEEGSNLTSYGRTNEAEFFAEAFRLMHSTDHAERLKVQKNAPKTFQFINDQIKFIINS
Bead autofluor = counter-screen for toxin protease inhibitors: compound fluorescence; fluorescence intensity (no concentration beside the values); compound autofluorescence counterscreen, microsphere flow cytometry; stronger effect = higher value; 360,000 compounds, 3.1% hits; in the data active = fluorescence intensity above about 16000; inconclusive = no clear call, values can overlap the other calls
SARS 3CLpro inh = SARS-CoV 3CLpro protease inhibitors, primary screen, biochemical, quenched FRET. AID 1706, 2009. Replicase polyprotein 1ab (Severe acute respiratory syndrome coronavirus), P0C6X7. recombinant SARS-CoV 3CLpro, quenched FRET peptide cleavage. inhibition, % at 6 µM. 290,000 compounds, 0.14% hits; in the data active = inhibition above about 12%
BoNT A protease = BoNT/A light chain protease inhibitors, primary screen, biochemical, flow cytometry, MLPCN library; AID 588499, 2011; Botulinum neurotoxin type A light chain protease (Clostridium botulinum A str. ATCC 3502); inhibition, % at 10 µM; multiplex microsphere protease substrate cleavage; 360,000 compounds, 0.17% hits; also: plate controls were buffer without enzyme for full effect and enzyme alone for no effect
BoNT-F LC inh = BoNT/F light chain protease inhibitors, primary screen, biochemical, flow cytometry, MLPCN library. Botulinum neurotoxin type F light chain protease (Clostridium botulinum). Multiplex microsphere protease cleavage assay. inhibition, % at 10 µM. 360,000 compounds, 0.22% hits; in the data active = inhibition above about 35%, passing the limit was not always enough; inconclusive = no clear call, values can overlap the other calls; also: plate controls were buffer without enzyme for full effect and enzyme alone for no effect
Active calls of the source: *. Rule as the data show it, unless noted: active = inhibition above about 30%; inconclusive = no clear call, values can overlap the other calls; inactive = below that.

Results for CCOc1ccc(NC(=O)NC2CCCCCCC2)cc1 ?
Anthrax LF prot: -1; Bead autofluor: 6558; SARS 3CLpro inh: 2; BoNT A protease: -3; BoNT-F LC inh: -7

Results for CCN(CC)c1nc(N)nc(NS(=O)(=O)c2ccc(Cl)cc2)n1 ?
BJeLR lethal: -7; Anthrax LF prot: 2; Bead autofluor: 19449*; SARS 3CLpro inh: 2; BoNT A protease: inconclusive; BoNT-F LC inh: 6

Results for CCOC(=O)N1CCN(Cc2nc3cc(NC(=O)c4ccco4)ccc3n2C)CC1 ?
BJeLR lethal: 0; Anthrax LF prot: -2; Bead autofluor: 5628; SARS 3CLpro inh: 1; BoNT A protease: -2; BoNT-F LC inh: -6

What do the screens show for `Cc1nc([N+](=O)[O-])c(Sc2nc3ccccc3[nH]2)n1Cc1ccccc1`?
BJeLR lethal: -7; Anthrax LF prot: -3; Bead autofluor: 8495; SARS 3CLpro inh: -2; BoNT A protease: 1; BoNT-F LC inh: 1

What do the screens show for `CSc1ccccc1C(=O)NC1CCCCCC1`?
BJeLR lethal: 7; Anthrax LF prot: 1; Bead autofluor: 20204*; SARS 3CLpro inh: -5; BoNT A protease: 1; BoNT-F LC inh: 1

What do the screens show for `CCNC(=S)Nc1ccc(Cl)c([N+](=O)[O-])c1`?
BJeLR lethal: 9; Anthrax LF prot: 3; Bead autofluor: 3615; SARS 3CLpro inh: -3; BoNT A protease: -1; BoNT-F LC inh: 2

What do the screens show for `COc1cc(OC)c(OC)cc1CNC1CCCCCC1`?
BJeLR lethal: -5; Anthrax LF prot: 1; Bead autofluor: 18257*; SARS 3CLpro inh: -3; BoNT A protease: 4; BoNT-F LC inh: 2

How did CCOc1ccc(NC(=O)CSc2nnc(C3CC3)n2C)cc1S(=O)(=O)N1CCCCC1 do in these assays?
Anthrax LF prot: 4; Bead autofluor: 3711; BoNT A protease: -1; BoNT-F LC inh: -8

How did CSc1cccc(-n2ccc(=O)c(C)c2C)c1 do in these assays?
BJeLR lethal: -9; Anthrax LF prot: -2; Bead autofluor: 3841; SARS 3CLpro inh: 1; BoNT A protease: -1; BoNT-F LC inh: -30

What do the screens show for `CCNC(=S)NNC(=O)c1cc(C)on1`?
BJeLR lethal: 5; Anthrax LF prot: 0; Bead autofluor: 21335*; SARS 3CLpro inh: -4; BoNT A protease: 5; BoNT-F LC inh: 6

What do the screens show for `CCc1cccc2c(C(=O)CSc3nnc(-c4ccoc4C)n3C)c[nH]c12`?
BJeLR lethal: -12; Anthrax LF prot: -4; Bead autofluor: 22498*; SARS 3CLpro inh: 2; BoNT A protease: 3; BoNT-F LC inh: 1

How did O=C(Nc1nccs1)C1CC(=O)N(c2ccccc2Cl)C1 (stereo not given) do in these assays?
BJeLR lethal: 5; Anthrax LF prot: 1; Bead autofluor: 23519*; SARS 3CLpro inh: 5; BoNT A protease: -1; BoNT-F LC inh: 1

Results for Cc1noc(C)c1COc1ccc(C(=O)OCC(=O)NC2CCCCC2C)cc1 (stereo not given) ?
Anthrax LF prot: -11; Bead autofluor: 3064; SARS 3CLpro inh: -4; BoNT A protease: -1; BoNT-F LC inh: -2

How did CCOC(=O)c1nn(-c2ccc3c(c2)OCCO3)cc1O do in these assays?
BJeLR lethal: 0; Anthrax LF prot: -4; Bead autofluor: 3244; SARS 3CLpro inh: 5; BoNT A protease: 0; BoNT-F LC inh: -4

How did Cc1cc(C)cc(OCC(=O)Nc2cnn(CCCC(=O)O)c2)c1 do in these assays?
BJeLR lethal: -3; Anthrax LF prot: 0; Bead autofluor: 5136; SARS 3CLpro inh: -4; BoNT A protease: 2; BoNT-F LC inh: -2

Results for CCCCCOC(=O)C1C(c2ccccc2)C(C(=O)O)C1c1ccccc1 (stereo not given) ?
BJeLR lethal: -15; Anthrax LF prot: 2; Bead autofluor: 2668; SARS 3CLpro inh: 8; BoNT A protease: 0; BoNT-F LC inh: -1

How did COC(=O)c1sc2ncccc2c1OCc1ccccc1Cl do in these assays?
BJeLR lethal: 4; Anthrax LF prot: -7; Bead autofluor: 18888*; SARS 3CLpro inh: -1; BoNT A protease: 2; BoNT-F LC inh: 0

Results for COc1ccc(S(=O)(=O)NCCC(=O)NCc2ccccc2)cc1 ?
BJeLR lethal: -3; Anthrax LF prot: -4; Bead autofluor: 21763*; SARS 3CLpro inh: -4; BoNT A protease: 3; BoNT-F LC inh: 1

Results for COc1ccc(NC(=O)c2ccc(-n3cccn3)nc2)c(OC)c1 ?
BJeLR lethal: -5; Anthrax LF prot: -6; Bead autofluor: 22774*; SARS 3CLpro inh: 0; BoNT A protease: -3; BoNT-F LC inh: -6

Results for CCOc1cc(/C=C/C(=O)OCC(=O)NCc2ccco2)cc(Cl)c1OC ?
BJeLR lethal: 6; Anthrax LF prot: 5; Bead autofluor: 4193; BoNT A protease: 4; BoNT-F LC inh: 6

How did CCCCn1c(=N)n(CC(=O)c2ccco2)c2ccccc21 do in these assays?
BJeLR lethal: -1; Anthrax LF prot: -6; Bead autofluor: 5655; SARS 3CLpro inh: 3; BoNT A protease: 0; BoNT-F LC inh: -5

How did CN(C)c1nc(Oc2ccc(=O)n(-c3ccccc3)n2)nc(N2CCOCC2)n1 do in these assays?
BJeLR lethal: 4; Anthrax LF prot: 0; Bead autofluor: 21946*; SARS 3CLpro inh: -5; BoNT A protease: inconclusive; BoNT-F LC inh: 0

How did CCOc1ccccc1NC(=O)c1ccc(S(=O)(=O)N2CCOCC2)cc1 do in these assays?
BJeLR lethal: -3; Anthrax LF prot: -4; Bead autofluor: 3062; SARS 3CLpro inh: 4; BoNT A protease: 0; BoNT-F LC inh: -8

What do the screens show for `CC1(C)Cc2c(C#N)c(NCCN3CCOCC3)nc(-c3ccco3)c2CO1`?
BJeLR lethal: -11; Anthrax LF prot: -6; Bead autofluor: 21315*; SARS 3CLpro inh: -4; BoNT A protease: 2; BoNT-F LC inh: 1

How did CCOC(=O)c1c(-c2cccs2)csc1NC(=O)COC(=O)c1c(C)noc1C do in these assays?
BJeLR lethal: 2; Anthrax LF prot: -4; Bead autofluor: 16276*; SARS 3CLpro inh: 0; BoNT A protease: 0; BoNT-F LC inh: -3

Results for CCCCOc1ncnc2c1[nH]c1ccc(OCC)cc12 ?
BJeLR lethal: -9; Anthrax LF prot: 0; Bead autofluor: 18958*; SARS 3CLpro inh: -3; BoNT A protease: 2; BoNT-F LC inh: 1
